The whole screen tested about 420,000 compounds, of which about 50,000 (12%) were called active. Roughly 26% stayed inconclusive and do not appear here. The call rests on the fitted dose curve; in most records, active means well fitted inhibition curve with a large enough effect; inconclusive means small, poorly fitted or top-dose-only effect; inactive means flat fitted curve, though single readings scatter. This excerpt belongs to a sample that is enriched for actives.
On the % scale 0 is the no-effect control and ±100 the full control effect; potency means the concentration at half of the fitted maximal effect.

This assay is described as follows: qHTS for Inhibitors of human tyrosyl-DNA phosphodiesterase 1 (TDP1): qHTS in cells in presence of CPT. Further: nearly all actives have a fitted effect of over 55% in size. The following applies: chicken DT40 Tdp1-/-;hTDP1 cells + 20 nM CPT, ATP luminescence, 48 h; series mostly up to 46.2 µM; activity change, negative = growth inhibition: at the top concentration. Put shortly: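 Cell growth measured by CellTiter-Glo luminescence after a minimum 48 h, 37 C compound exposure with 20 nM CPT in Tdp1-knockout DT40 cells stably expressing hTDP1, seeded 400/well; qHTS titration format.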
On the technique in general: Quantitative high-throughput screening tests each substance at several concentrations.
With `CN(C)CCCNC(=O)c1ccc2[nH]c3ccccc3c2c1`, the “activity change, negative = growth inhibition” value is 1.83% (inactive).

On to `O=[N+]([O-])c1ccc(N2CCOCC2)cc1`, for which the “activity change, negative = growth inhibition” value was -4.01% (inactive).

In the case of `CCOC(=O)c1cn[nH]c1NC(=S)Nc1ccccc1`, the “activity change, negative = growth inhibition” value was -2.15% (inactive).

As to `COc1cc(C(=O)NCCOC(=O)c2cccc(N(C)C)c2)cc(OC)c1OC`, the “activity change, negative = growth inhibition” value was 7.13% (inactive).

Turning to `CCCCc1nc(NCc2ccccc2)c(C#N)c2c1CCCC2`, the “activity change, negative = growth inhibition” value was -4.51% (inactive).

On to `CCCC(=O)Nc1ncnc2c1ncn2[C@@H]1O[C@@H]2OP(=O)(O)OC[C@H]2[C@H]1OC(=O)CCC`, for which the “activity change, negative = growth inhibition” value was 3.57% (inactive).

For `Cc1ccc(C(CNC(=O)Nc2cccc(C)c2)N2CCN(C)CC2)cc1` (stereo unspecified), the “activity change, negative = growth inhibition” value was -3.68% (inactive).

In the case of `Cc1cc(C)n2nc(C(=O)N3CCN(Cc4ccc5c(c4)OCO5)CC3)nc2n1`, the “activity change, negative = growth inhibition” value was 2.69% (inactive).

On to `CCN(CC)CCNS(=O)(=O)c1ccc(/C=C/C(=O)O)cc1`, for which the “activity change, negative = growth inhibition” value was -6.79% (inactive).

With `Cc1nc2c(c(C)nn2-c2ccccc2)c(C)c1C`, the “activity change, negative = growth inhibition” value was 0.197% (inactive).

For the compound `Cc1ccccc1NC(=O)CCNS(=O)(=O)c1ccc2[nH]c(=O)oc2c1`, the “activity change, negative = growth inhibition” value is 12% (inactive).

Take `O=C(COc1coc(CN2CCN(c3ccccc3F)CC2)cc1=O)N1CCc2ccccc21`: the “activity change, negative = growth inhibition” value is -16.5% (inactive).

`COC(=O)c1ccc(Cn2c(SCC(=O)N(C)c3ccccc3)nc3ccccc32)cc1`: the Potency was 20.6 µM (active).

Turning to `O[C@H]1CN(Cc2cccs2)[C@@H](c2ccc(Cl)cc2)C[C@@H]1n1cc(C2CC2)nn1`, the “activity change, negative = growth inhibition” value was -3.89% (inactive).

Turning to `Nc1nc(Sc2ncccc2[N+](=O)[O-])n[nH]1`, the “activity change, negative = growth inhibition” value was -12% (inactive).

`O=C(CC(n1cncn1)C(Cl)(Cl)Cl)c1ccc([N+](=O)[O-])cc1` (stereo unspecified): the Potency is 16.4 µM (active).

With `CCOC(=O)c1c(C)n(C)c2ccc(OC)c(NC(=O)CN3CCC4(CC3)OCCO4)c12`, the Potency result is “inactive”.

Consider `Oc1ccc(/C=N/N(Cc2ccccc2)c2ccccc2)cc1`, for which the “activity change, negative = growth inhibition” value was 22.5% (inactive).

In the case of `COc1cccc(-n2c(SCC(=O)NC3CCS(=O)(=O)C3)nc3ccccc3c2=O)c1` (stereo unspecified), the “activity change, negative = growth inhibition” value is 3.4% (inactive).

For the compound `COC(=O)[C@H]1C[C@H](OC(=O)NCc2ccccc2)[C@@]2(O)CN(S(=O)(=O)c3ccc(C)cc3)CC2[C@H]1C(=O)OC` (stereo partly specified), the “activity change, negative = growth inhibition” value was -28.5% (inactive).

On to `O=C(NCCCN1CCOCC1)c1cn(-c2ccccc2)nc1-c1ccc(F)cc1`, for which the “activity change, negative = growth inhibition” value was -15.7% (inactive).

For `Cc1ccc(S(=O)(=O)NCCC(=O)Nc2cccc(S(N)(=O)=O)c2)cc1C`, the “activity change, negative = growth inhibition” value was -27.5% (inactive).

As for `COc1ccc(NC(=O)c2cc(=O)[nH]c3ccccc23)cc1S(=O)(=O)N1CCOCC1`, the “activity change, negative = growth inhibition” value was -6.57% (inactive).

`Cc1ccccc1Nc1nnc(C)c(=O)[nH]1`: the “activity change, negative = growth inhibition” value is -4.01% (inactive).

For the compound `COCCCNC(=O)CNC(=O)c1nn(-c2ccc(OC)cc2)c(=O)c2ccccc12`, the “activity change, negative = growth inhibition” value was 17.6% (inactive).

Consider `COc1cccc(CCNC(=O)COc2cccc3c2OC(C)(C)C3)c1`, for which the “activity change, negative = growth inhibition” value is -28.3% (inactive).

Turning to `COCCCNc1nc2c(-c3cccc(C)c3)nnn2c2ccc(Cl)cc12`, the Potency was 11.6 µM (active).

Take `COC1[C@H](OC(N)=O)C(O)[C@H](Oc2ccc3c(O)c(NC(=O)c4ccc(O)c(CC=C(C)C)c4)c(=O)oc3c2C)OC1(C)C` (stereo partly specified): the “activity change, negative = growth inhibition” value is -3.46% (inactive).

Turning to `CN(C(=O)COc1ccccc1)c1nnc(-c2ccncc2)s1`, the “activity change, negative = growth inhibition” value was -6.56% (inactive).

For the compound `CCOc1ccc(N(C(=O)c2snc(C(N)=O)c2N)C(C(=O)NCC2CCCO2)c2c[nH]c3ccccc23)cc1` (stereo unspecified), the “activity change, negative = growth inhibition” value was -75.3% (inactive).

For the compound `CCOC(=O)c1c(NC(=O)c2ccc(S(=O)(=O)N3CCCC(C)C3)cc2)sc2c1CCN(C(C)C)C2` (stereo unspecified), the Potency is 8.2 µM (active).

Regarding `Cc1cccc(C(=O)NCCCN(C)CCCNC(=O)c2cccc(C)c2)c1`, the “activity change, negative = growth inhibition” value is 2% (inactive).

Regarding `C[C@H]1CN([C@@H](C)CO)C(=O)c2cc(-c3cccc(F)c3)cnc2O[C@@H]1CN(C)S(C)(=O)=O`, the “activity change, negative = growth inhibition” value is 4.29% (inactive).

Regarding `COc1ccc(CCNc2ncnc3nc[nH]c23)cc1OC`, the Potency is 18.4 µM (active).

`CCCCCOc1ccc(/C=C/C(=O)NCCc2nc3ccccc3[nH]2)cc1OC`: the Potency was 16.4 µM (active).

For `CCn1c(SC)nc(O)c(C(c2ccc(OC)c(O)c2)c2c(O)nc(SC)n(CC)c2=O)c1=O`, the “activity change, negative = growth inhibition” value is -19% (inactive).

Consider `C[C@H](CO)N1C[C@H](C)[C@H](CN(C)CC2CC2)Oc2ccc(NC(=O)CCN3CCOCC3)cc2C1=O`, for which the “activity change, negative = growth inhibition” value was 9.49% (inactive).

As for `CCc1c(C)nc(N2CCN(Cc3ccccc3)CC2)[nH]c1=O`, the “activity change, negative = growth inhibition” value is -24.7% (inactive).

For `COCC(=O)Nc1c(C(=O)N2CCCC2)oc2ccccc12`, the “activity change, negative = growth inhibition” value was 18.4% (inactive).

For the compound `COc1cc(Nc2nc3ccc(Cl)cc3n3cnnc23)cc(OC)c1OC`, the Potency was 20.6 µM (active).

For the compound `CC1C(=O)Nc2ccccc2N1C(=O)c1ccc(F)cc1F` (stereo unspecified), the “activity change, negative = growth inhibition” value was -6.81% (inactive).

Take `CCOC(=O)C1=C(O)CSC1=Nc1cccc(Cl)c1`: the “activity change, negative = growth inhibition” value is 0.891% (inactive).

In the case of `O=c1c2cccnc2n(Cc2cccc(F)c2)c(=O)n1Cc1ccccc1Cl`, the Potency is 14.6 µM (active).

Regarding `CCOC(=O)C1(Cc2cccc(OC)c2)CCN(C(C)CC(C)(C)O)CC1` (stereo unspecified), the “activity change, negative = growth inhibition” value is -9.64% (inactive).

On to `Nn1cnnc1N/N=C/c1cc([N+](=O)[O-])c(Cl)cc1Cl`, for which the “activity change, negative = growth inhibition” value is 1.95% (inactive).

Turning to `O=C(CCN1C(=O)C2C3CCC(C3)C2C1=O)Nc1ccc(Cl)cc1Cl` (stereo unspecified), the “activity change, negative = growth inhibition” value is 1.93% (inactive).

As for `COc1ccc(CC2c3cc(OC)c(OC)cc3CC[N+]2(C)CCC(=O)OCCCCCOC(=O)CC[N+]2(C)CCc3cc(OC)c(OC)cc3C2Cc2ccc(OC)c(OC)c2)cc1OC` (stereo unspecified), the Potency is 16.4 µM (active).

Turning to `NC(=O)c1ncn([C@@H]2O[C@H](CNCc3cnc(N4CCOCC4)s3)[C@@H](O)[C@H]2O)n1`, the “activity change, negative = growth inhibition” value is 1.26% (inactive).

For the compound `O=C1/C(=C\c2ccccc2Cl)SC(=S)N1CCC(=O)N1CCCc2ccccc21`, the Potency was 6.51 µM (active).

Turning to `Cc1cc(C)cc(NC(=O)CSc2oc(-c3ccccc3)nc2S(=O)(=O)c2ccc(Cl)cc2)c1`, the Potency is 5.17 µM (active).

For `NC(=O)C1CCN(C(=O)c2cc(S(=O)(=O)N3CCN(c4ccccc4)CC3)ccc2Cl)CC1`, the Potency was 10.3 µM (active).

The values are drawn from PubChem BioAssay AID686979 (National Center for Advancing Translational Sciences (NCATS), 2013).
